# From PubChem BioAssay
# An excerpt weighted towards active compounds, which were near 3.8% of everything screened.
# 697 NFkB inh – lowers PMA/ionomycin-induced NF-kB signal in 697 B cells. AID 435022. 330,000 tested, 0.33% active. 697 B-cell NF-kB luciferase reporter, 16 h. inhibition, % at 4 µM; in the data active = inhibition above about 35%
# Shn3 inh set2 – Schnurri-3 reporter inhibition in Clone20 osteoblasts. Clone20 osteoblast Shn3 3'UTR firefly luciferase, 24 h. inhibition, % at 12.5 µM. 360,000 tested, 0.52% active. AID 588674;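 active = mean inhibition of at least 75% with every replicate also reaching 75%; inconclusive = mean inhibition at least 75% but some replicate below; inactive = mean inhibition below 75%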;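 also: 0% = median of neutral control wells and 100% = pilot-screen positive control compound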
# Mdm2-MdmX inh – disrupts the human Mdm2-MdmX interaction | O15151+Q00987 | SaOS-2 split-luciferase Mdm2/MdmX complementation, luminescence | inhibition, % at 8 µM | 330,000 tested, 3% active | AID 485346;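 active = inhibition of at least 50% at 8 µM in the primary screen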
# Target sequence (O15151 whole entry, looked up): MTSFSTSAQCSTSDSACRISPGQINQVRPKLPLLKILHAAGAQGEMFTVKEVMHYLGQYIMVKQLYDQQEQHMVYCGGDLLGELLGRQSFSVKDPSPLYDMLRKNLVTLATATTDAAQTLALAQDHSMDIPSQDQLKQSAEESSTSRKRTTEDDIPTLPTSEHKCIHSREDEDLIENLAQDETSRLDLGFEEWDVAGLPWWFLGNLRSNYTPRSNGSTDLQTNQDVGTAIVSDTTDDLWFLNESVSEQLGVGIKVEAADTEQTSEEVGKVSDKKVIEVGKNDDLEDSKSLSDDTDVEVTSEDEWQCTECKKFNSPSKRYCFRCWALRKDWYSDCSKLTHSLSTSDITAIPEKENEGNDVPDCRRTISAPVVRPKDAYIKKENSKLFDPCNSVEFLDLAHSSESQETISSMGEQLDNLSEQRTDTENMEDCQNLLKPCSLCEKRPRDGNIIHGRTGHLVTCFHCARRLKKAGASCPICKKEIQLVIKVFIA
# Target sequence (Q00987 whole entry, looked up): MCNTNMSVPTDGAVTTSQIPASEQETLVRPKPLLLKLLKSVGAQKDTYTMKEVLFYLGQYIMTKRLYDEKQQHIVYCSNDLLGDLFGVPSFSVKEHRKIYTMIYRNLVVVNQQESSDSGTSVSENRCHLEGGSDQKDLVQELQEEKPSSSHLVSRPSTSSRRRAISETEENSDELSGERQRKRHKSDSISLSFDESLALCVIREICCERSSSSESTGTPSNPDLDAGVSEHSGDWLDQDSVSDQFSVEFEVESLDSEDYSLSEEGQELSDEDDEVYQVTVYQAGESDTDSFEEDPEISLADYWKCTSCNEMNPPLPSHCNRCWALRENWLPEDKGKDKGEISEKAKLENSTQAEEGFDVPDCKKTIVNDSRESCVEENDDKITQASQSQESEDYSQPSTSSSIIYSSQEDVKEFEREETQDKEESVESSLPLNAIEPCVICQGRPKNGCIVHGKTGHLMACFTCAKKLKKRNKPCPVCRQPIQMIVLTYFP
# Gli-Sufu antag – antagonists of Gli-Sufu signaling | Sufu-KO-LIGHT fibroblasts, Gli luciferase reporter luminescence | inhibition, % at 5 µM | 340,000 tested, 0.74% active;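 active = inhibition above about 55%, limit read from the data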;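 also: 0% = DMSO-treated cells and 100% = wells with medium but no cells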
# Jurkat NFkB inh – inhibitors of the PMA/ionomycin-induced NF-kB reporter in Jurkat cells | inhibition, % at 4 µM | PMA/ionomycin-induced NF-kB luciferase reporter, luminescence | AID 435003 | 330,000 tested, 0.53% active; in the data active = inhibition above about 50%
# Mdm2-MdmX conf – human Mdm2/MdmX binding inhibition, confirmed | luminescent assay | inhibition, % at 8 µM | shares compounds with Mdm2-MdmX inh | 10,000 tested, 55% active; in the data active = inhibition above about 40%
# FLuc counter – counter-screen for Mdm2/MdmX inhibitors: full-length luciferase; SaOS-2 full-length luciferase counterscreen, luminescence; AID 504607; 6,200 tested, 77% active; shares compounds with Mdm2-MdmX inh; inhibition, % at 8 µM;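 active = mean inhibition at 8 µM reaching about 37%, which flags the compound as non-specific, limit read from the data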;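 also: p53-null SaOS-2 cells with luciferase driven by a doxycycline-inducible promoter; compound on cells about two nights before reading with doxycycline added after day one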
# The depositor's hits bear a star; ? = inconclusive; . = not tested or not shown.
SMILES,697 NFkB inh,Shn3 inh set2,Mdm2-MdmX inh,Gli-Sufu antag,Jurkat NFkB inh,Mdm2-MdmX conf,FLuc counter
COc1cccc(-c2nc(NCc3ccccc3)c3ccccc3n2)c1O,12,5,56*,2,-23,16,.
COc1cc(CN2CCC(C(=O)NCC(C)(C)CN(C)C)CC2)ccc1OCc1ccccc1,12,-3,92*,16,-4,80*,71*
Clc1ccc(CNc2ccc(CNc3ncn[nH]3)cc2)c(Cl)c1,11,22,4,-2,11,.,.
COc1ccc2ccccc2c1/C=N/NC(=O)c1ccc(C)nc1,-2,-8,-18,2,3,.,.
O=C(Nc1ccccc1Br)C1CC(=O)N(c2ccc3c4c(cccc24)CC3)C1 (centres undefined),-5,-38,50*,10,48,57*,65*
O=C1/C(=C/c2ccccc2F)SC(=S)N1CC(=O)N1CCCCC1c1cccnc1 (centres undefined),0,-6,79*,14,-2,41*,20
Cc1ccc(N2CCN(C(=O)C3CCCN(c4ncnc5c4nc4n5CCCCC4)C3)CC2)c(C)c1 (centres undefined),-55,37,72*,43,5,39,56*
COc1ccc(-c2noc(CCC(=O)Nc3ccc(C)c(C)c3)n2)cc1,14,8,-7,-2,-2,.,.
C[C@@H]1CN([C@H](C)CO)C(=O)c2cc(NC(=O)Nc3ccc(C(F)(F)F)cc3)ccc2O[C@H]1CN(C)Cc1ccc(Cl)c(Cl)c1,9,25,98*,20,5,47*,20
C=C(C)COC(=O)C1CC2OC2CC1C(=O)OCC(=C)C (centres undefined),.,17,.,-2,.,.,.
COc1ccc(C(=O)N/N=C/c2ccc3cccc(OCc4ccccc4)c3n2)cc1,-25,-13,59*,-6,-1,16,.
CCOC(=O)c1nnc(-c2ccc(C)cc2)nc1Oc1ccc(Cl)cc1Cl,-8,-25,20,-4,-4,.,.
COc1ccc(NS(=O)(=O)c2ccc3ccccc3c2)c2ncccc12,5,81,92*,24,19,88*,37*
COc1ccc(S(=O)(=O)N2CCCC2CNC(=O)C(=O)Nc2ccc(C)cc2)cc1 (centres undefined),8,-6,28,-12,8,.,.
Cc1noc(C)c1NC(=O)Nc1ccc2c(c1)C(=O)N([C@H](C)CO)C[C@H](C)[C@@H](CN(C)S(=O)(=O)c1ccc(Cl)cc1)OCCCC[C@@H](C)O2,.,-5,.,.,.,.,.
Cc1ccc(/C=C2\SC(=S)N(CCC(=O)NNC(=O)c3ccccc3O)C2=O)cc1,13,10,53*,-20,16,17,.
Cc1ccc(C(=O)O)cc1NC(=O)c1ccc2c(c1)C(=O)N(c1ccc([N+](=O)[O-])cc1)C2=O,-6,-50,21,2,5,.,.
COCCOC(=O)C1=C(C)NC(C)=C(C(=O)OC(C)C)C1c1cccc([N+](=O)[O-])c1 (centres undefined),-10,2,-13,6,-21,.,.
CC(=O)OC(COC1C[C@@H]2CC[C@@]1(C)C2(C)C)C[N+]1(C)CCCCC1 (some centres undefined),-6,14,14,0,5,.,.
COc1ccc(C(=O)Oc2c(CN3CCOCC3)cc(Cl)c3cccnc23)cc1,13,19,55*,6,3,35,43*
CCOC(=O)c1sc(NC(=O)CN(CC(C)C)CC(C)C)c(C(=O)OCC)c1C,1,63,61*,12,16,0,.
Cc1nc2ccccc2n1Cc1ccccc1,-12,49,14,20,6,.,.
CN1CCC(=C2c3ccccc3C=Cc3ccccc32)CC1,-7,27,46,32,-4,.,.
O=C(O)c1ccc(NC(C(=O)c2ccccc2)c2ccccc2)cc1 (centres undefined),.,-22,.,-24,.,.,.
Cc1cn([C@H]2C[C@H](O)[C@@H](CCC(=O)NC(c3ccccc3)c3ccccc3)O2)c(=O)[nH]c1=O,.,-7,.,3,.,.,.
SMILES,697 NFkB inh,Shn3 inh set2,Mdm2-MdmX inh,Gli-Sufu antag,Jurkat NFkB inh,Mdm2-MdmX conf,FLuc counter
O=C(NCC1CCCCC1)C1(CC2CC(c3cccc(Br)c3)=NO2)CCNCC1 (centres undefined),0,-23,79*,1,-5,34,.
Cc1[nH]c2ccccc2c1/C=N\NC(=O)c1ccccc1Cl,.,-3,.,.,.,.,.
OC(CNCc1ccncc1)c1ccccc1 (centres undefined),16,-11,17,-4,-2,.,.
CCc1ccc(C(C(=O)NC2CCCC2)N(C(=O)/C=C/C(=O)Nc2cc(C)on2)c2ccccc2C)cc1 (centres undefined),12,-1,77*,15,9,75*,59*
Cc1cc(=O)oc2cc(Oc3ccc([N+](=O)[O-])cc3[N+](=O)[O-])ccc12,17,42,60*,3,0,65*,52*
Cc1ccccc1-c1cc(C(=O)NCc2ccco2)n(CC2CC(c3cccnc3)=NO2)n1 (centres undefined),-35,7,35,-3,33,.,.
O=C(CSc1nc(-c2ccccc2)cs1)NCCN1C(=O)CSC1=O,1,-29,-11,-16,-25,.,.
CN(Cc1ccccc1)c1nc(-c2cccc([N+](=O)[O-])c2)nc2ccccc12,9,12,-15,10,3,.,.
CCOC(=O)c1nnc(-c2ccc(C)cc2)nc1Sc1ccccc1Cl,9,-3,54*,15,-2,21,.
CCOc1ccc(S(=O)(=O)N2CCOCC2)cc1NC(=O)CSCc1ccc(C)cc1,-47,15,52*,-11,49,56*,54*
COc1ccc(C(=O)Nc2ccc(NC(=O)c3ccccn3)cn2)cc1,-6,-7,-17,-34,-39,.,.
Cn1c(N)c(C(=O)COC(=O)c2ccccc2C(=O)c2ccccc2)c(=O)n(C)c1=O,13,17,-1,-2,-14,.,.
O=C(NC(Cc1c[nH]c2ccccc12)C(=O)Nc1ccc(F)cc1)c1cccs1 (centres undefined),-129,5,86*,-5,-6,71*,70*
CCN(CC)CCOc1ccc(/C(=C(\Cl)c2ccccc2)c2ccccc2)cc1,-14,-38,69*,4,-9,30,.
CCNC(=O)C1CCCN(C(=O)c2ccccc2)CC1 (centres undefined),.,-4,.,.,.,.,.
O=C(NC(NC(=S)Nc1ccc(Cl)cc1Cl)C(Cl)(Cl)Cl)c1cccc([N+](=O)[O-])c1 (centres undefined),-52,17,98*,26,-56,94*,22
O=C(CN1C(=O)c2cccc3cccc1c23)N1CCN(c2ccc(F)cc2)CC1,15,17,6,8,-5,.,.
COCCN(C(=O)COC(=O)C12CC3CC(CC(C3)C1)C2)c1c(N)n(Cc2ccccc2)c(=O)[nH]c1=O,.,0,.,2,.,.,.
COc1cc(NC(=O)c2ccccc2)c(C)cc1NC(=O)CC(CC(=O)O)c1ccccc1 (centres undefined),0,3,20,-12,-1,.,.
